Bioassay records as filed in PubChem.
A selection: hits, their analogues and other compounds. The true share with any hit is near 2.2%.
HSP90 inh = HSP90 inhibitors, primary screen, cell lysate, luminescence. inhibition, % at 5.6 µM. AID 1789, 2009. Heat shock protein HSP 90 (rabbit reticulocyte lysate; luciferase refolding). Rabbit reticulocyte lysate, luciferase refolding luminescence, 3 h. actives 0.91% (n = 290,000);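 active = inhibition above the screen-wide mean plus 3 SD, computed separately per campaign, cut at about 16% in these data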;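 also: 0% = DMSO wells and 100% = 60 µM geldanamycin wells; inhibitors lower the luminescence because luciferase stays unfolded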
TWEAK Fn14 block = inhibitors of TWEAK-Fn14 signaling, primary screen, luciferase reporter cells, uHTS; actives 2% (n = 360,000); TWEAK-stimulated Fn14 reporter cells, luciferase luminescence, 8 h; inhibition, % at 10 µM; AID 1159606, 2016; in the data active = inhibition above about 50%
TROY NFkB inh = inhibitors of TROY-driven NF-kB signaling, primary screen, Q293 LMP1-TROYcd cells, NF-kB luciferase, uHTS. actives 0.98% (n = 360,000). inhibition, % at 10 µM. Q293 LMP1-TROYcd NF-kB luciferase reporter, 4 h;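 active = compounds whose plate-normalised and pattern-corrected inhibition of the luciferase reporter signal at the single screening dose is 50% or more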
LGR2 antag = inhibitors of bursicon-induced LGR2 CRE-luciferase signal, primary screen, cell-based, HEK293, CRE-luciferase reporter, bursicon stimulation | Drosophila bursicon receptor LGR2 (rickets) | bursicon-stimulated, 4 h | inhibition, % at 9.99 µM | actives 0.35% (n = 380,000) | AID 720647, 2013;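 active = drop in luminescence signal, shown as inhibition above about 50% in the replicate tests, limit read from the data, passing the limit was not always enough; inconclusive = probably only some replicates passing the limit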;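 also: agonist challenge used bursicon conditioned medium at about half maximal strength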
Starred values were filed as active, the others as inactive; ? = inconclusive; nt = no result given; ! = a repeat was not active.

SMILES	HSP90 inh	TWEAK Fn14 block	TROY NFkB inh	LGR2 antag
NS(=O)(=O)c1ccc(CCNc2nn3c(-c4cccc(OC(F)(F)F)c4)cnc3s2)cc1	nt	94*	72*	15
Cc1cc(N(C)C)ccc1N=Nc1ccc(N)cc1	nt	28	-56	-63
CCCNC(=O)C[C@@H]1CC[C@@H]2[C@H](COc3ccc(NC(=O)COC)cc3C(=O)N2C)O1	nt	nt	nt	21
O=C(c1ccccc1)N1C[C@H]2[C@@H](c3ccccc31)[C@H](CO)N2C(=O)Nc1ccccc1Cl	nt	nt	nt	-4
O=C(NCc1cccnc1)/C(=C/c1ccc(-c2cccc(Cl)c2)o1)S(=O)(=O)c1ccccc1	9	58*	-9	28
NC(=O)c1ccc(NC(=O)C#Cc2ccccc2)cc1	0	89*	-5	17
O=C(c1ccc2ccccc2c1)c1cccc(F)c1C(=O)O	nt	-4	-13	-12
COc1ccccc1C(=O)Oc1cc(N)n(S(=O)(=O)c2ccc(C)cc2)n1	1	-1	26	nt
C#CCOCCOCCOCCNc1nc(N2CCN(C(=O)CCCCCCCCCCNC(=O)Cn3cc(C[C@@H](C)O)nn3)CC2)nc(N2CCN(C(=O)CCCCCCCCCCNC(=O)[C@@H]([C@H](C)CC)n3cc(CCCCCN)nn3)CC2)n1	nt	-9	68*	nt
Cc1cccc(CNS(=O)(=O)c2ccc(-c3ccc(=O)[nH]n3)s2)c1	1	-21	8	-13
O=C(CCNC(=O)C1CCN(S(=O)(=O)c2ccc(F)cc2)CC1)NCc1ccc(F)cc1	-4	-5	-9	-7
CC(=O)OCC(=O)Nc1ccc([N+](=O)[O-])cc1Cl	-2	-2	17	-8
COc1ccc(CC(=O)OCC(=O)N2CCCc3ccccc32)cc1	nt	4	-12	-39
O=C(Nc1cccc2ncccc12)c1ccc2c(c1)OCCO2	-1	83*	nt	nt
N#C[C@@H]1[C@H](c2ccc(C#Cc3cccc(F)c3)cc2)[C@@H](CO)N1C(=O)C1CC1	nt	nt	nt	54*
Cc1nn(-c2nc3ccccc3[nH]2)c(N)c1-c1ccccc1	0	68*	-72	nt
C[C@@H]1CN([C@@H](C)CO)C(=O)c2cc(NC(=O)NC3CCCCC3)ccc2O[C@@H](C)CCCCO[C@H]1CN(C)CC1CCCCC1	nt	nt	nt	-6
O=C1c2ccccc2-c2nnc(-c3ccc(F)cc3)cc21	-2	75*	-2	51*
Nc1ccn([C@@H]2O[C@H](CO)[C@@H](O)[C@@H]2O)c(=O)n1	-2	-25	3	3
CC(=O)N1[C@@H]2Cn3c(ccc(-c4ccccc4)c3=O)[C@H]1[C@@H](C(=O)N1CCN(C)CC1)[C@@H]2CO	nt	nt	nt	-25
C[C@H]1CN([C@@H](C)CO)C(=O)CCCn2cc(nn2)CO[C@@H]1CN(C)C(=O)CCC(F)(F)F	nt	88*	-5	-3
CC(=O)c1c(C)oc2ccc(NS(=O)(=O)c3ccc(O)c(C(=O)O)c3)cc12	-3	0	-8	nt
COc1cccc2c1C(=N)c1c(O)c3c(c(O)c1C2=O)CC(O)(C(C)=O)CC3OC1CC(N)C(O)C(C)O1 (stereo unspecified)	nt	-139	-43	nt
C#CCOCCOCCOCCNc1nc(N2CCN(C(=O)CCCCCCCCCCNC(=O)[C@H](CCCCN)n3cc(C)nn3)CC2)nc(N2CCN(C(=O)CCCCCCCCCCNC(=O)[C@@H]([C@H](C)O)n3cc(C)nn3)CC2)n1	nt	-1	-25	nt
CCCCCOC(=O)C1=C(C)NC(=O)NC1c1ccc(OC)cc1 (stereo unspecified)	2	70*	3	29
SMILES	HSP90 inh	TWEAK Fn14 block	TROY NFkB inh	LGR2 antag
COC(=O)C[C@H]1C[C@@H]2c3cc(NC(=O)CC4CC4)ccc3O[C@@H]2[C@H](CO)O1	nt	nt	nt	3
Cn1c(SCC(=O)Nc2nc3ccccc3s2)nnc1-c1ccccc1	-2	-3	-9	nt
C[C@@H]1CN([C@@H](C)CO)C(=O)c2cccc(NS(=O)(=O)c3ccc(Cl)cc3)c2O[C@H]1CN(C)C(=O)NC1CCCCC1	nt	nt	nt	15
C[C@]12c3[nH]c4ccc(Cl)cc4c3CCN1C(=O)[C@@H](CC(=O)NCC13CC4CC(CC(C4)C1)C3)C[C@@H]2C(=O)N1CCOCC1	nt	42	39	-2
O=C([C@@H]1[C@@H](CO)[C@@H]2Cn3c(cccc3=O)[C@H]1N2C(=O)c1ccc(F)cc1)N1CCCCC1	nt	nt	nt	-8
Cc1cccc(NC2=C/C(=N/S(=O)(=O)c3cccs3)c3ccccc3C2=O)c1	4	97*	32	-3
O=C(CNC(=S)N(Cc1ccccc1F)C1CCCCC1)NCCCN1CCOCC1	-3	85*	11	-7
O=C1C(=Cc2ccccc2Cl)CCc2ccccc21	nt	58*	19	10
C[C@@H]1CN([C@@H](C)CO)C(=O)c2cc(C#CCN(C)C)cnc2O[C@H]1CN(C)C(=O)c1ccc(F)cc1	nt	nt	nt	3
COc1ccc2nc(N3CCCCC3)c(/C=C3\SC(=S)NC3=O)cc2c1	1	21	64*	5
CCCNC(=O)Nc1ccc2c(c1)OC[C@H](C)N(Cc1cccnc1)C[C@H](C)[C@@H](OC)CN(C)C2=O	nt	nt	nt	-20
O=C(Cc1ccccc1)NNC1=NS(=O)(=O)c2ccccc21	-4	53*	-9	21
CN1C(=O)[C@H](Cc2ccc([N+](=O)[O-])cc2)NC1=S	0	51*	28	36
Cc1ccc2c(Cl)c(C(=O)Nc3cccnc3)sc2c1	-2	58*	-20	-5
CCn1c(=NC(=O)CS(=O)(=O)c2ccc(F)cc2)sc2cccc(OC)c21	nt	11	21	9
Cc1ccc(-c2ccc([C@@H]3[C@H]4CN(C(=O)c5cccnc5)CC(=O)N4[C@H]3CO)cc2)cc1	nt	nt	nt	1
OC1(c2cccc(C(F)(F)F)c2)CCN(c2ncnc3c2[nH]c2ccc(F)cc23)CC1	-3	98*	77*	nt
CCN(CC)CCN1C(=O)c2ccccc2NC1c1ccc(F)cc1 (stereo unspecified)	-1	4	-5	8
COC(=O)c1c(C)[nH]c(C(=O)/C=C/c2ccccc2F)c1C	-6	51*	60*	-44
ClC(Cl)(c1nnnn1-c1ccccc1)c1nnnn1-c1ccccc1	-4	18	59*	-9
C=C(C(=O)c1ccccc1)C(NC(C)(C)C)c1ccccc1 (stereo unspecified)	nt	96*	19	101*
C[C@H]1CN([C@@H](C)CO)C(=O)c2cccc(NC(=O)C3CCCCC3)c2O[C@@H]1CN(C)S(=O)(=O)c1cccs1	nt	nt	nt	2
C[C@@H](NC(=O)C[C@@H]1C=C[C@H](NC(=O)Cc2ccccn2)[C@@H](CO)O1)c1ccccc1	nt	nt	nt	3
CCCc1nnc(NC(=O)c2cccc(OC)c2)s1	-3	-8	-56	-83
CCCc1ccc(OCc2ccc(C(=O)N3CCCC3)o2)cc1	17*	50	-1	-31
CN(C)C(=O)c1cccc(-c2cnc3c(NC=O)cc(-c4cccc(C(F)(F)F)c4)cn23)c1	nt	63*	34	16
COc1ccc(-c2csc(NC(=O)CSc3nc4ccccc4c(=O)[nH]3)n2)cc1	0	-37	41	-9
O=C(c1cccc(NS(=O)(=O)c2ccc(F)c(F)c2)c1)N1CCN(C(c2ccccc2)c2ccccc2)CC1	0	57*	11	nt
